The record followed here is PubChem BioAssay (NCI).

Among the test systems are SR leukemia; RPMI-8226 leukemia; OVCAR-8 ovarian; OVCAR-5 ovarian; OVCAR-4 ovarian; SK-OV-3 ovarian; IGROV1 ovarian; OVCAR-3 ovarian; HS 578T breast; NCI/ADR-RES ovarian; T-47D breast; BT-549 breast; MDA-MB-435 melanoma; SW-620 colon; MCF7 breast; HCT-116 colon; HCC-2998 colon; KM12 colon; MDA-MB-468 breast.
What all share (experiment): NCI-60 one-dose screen, 48 h (100 = growth as untreated, 0 = no growth, -100 = all killed)
Holding throughout (conditions): 10 µM unless noted

About 83,000 compounds went through this panel and 20% of them were active in at least one assay; those are over-represented in the sample as a whole.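 Interpretation: 100, growth as untreated; towards 0, rising growth inhibition; 0, no net growth; 0 to -100, cell death. Compounds scoring below 10 were considered active.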 Unmarked numbers belong to inactive results. Calls of active or inactive are those of the source.

For `COc1ccc(C(SCCNCc2cc(N(C)C)ccn2)(c2ccccc2)c2ccccc2)cc1`, the growth in the experiment with SR leukemia was -43.2% (active); with RPMI-8226 leukemia, -27.1% (active); in the experiment with OVCAR-8 ovarian, -5.35% (active); in the experiment on OVCAR-5 ovarian, -13.8% (active); in the experiment on OVCAR-4 ovarian, 22.3%; in the experiment with SK-OV-3 ovarian, -5.07% (active). Further, the growth in the experiment on IGROV1 ovarian is 11.4%; in the experiment with OVCAR-3 ovarian, -1.36% (active); in the experiment on HS 578T breast, -23.1% (active); in the experiment with NCI/ADR-RES ovarian it was -46.1% (active); with T-47D breast, -9.47% (active); in the experiment with BT-549 breast it was -13.4% (active). The growth with MDA-MB-435 melanoma was -53.7% (active); in the experiment with SW-620 colon it was -50.5% (active); in the experiment with MCF7 breast it was -48.5% (active); in the experiment on HCT-116 colon it was -27% (active); in the experiment with HCC-2998 colon, -81.9% (active); in the experiment with KM12 colon, -9.54% (active). Besides, in the experiment on MDA-MB-468 breast, the growth was -58.2% (active).
Consider `CC(C)CSc1nc(NCCc2c[nH]c3ccccc23)c(C#N)c(-c2ccccc2)n1`, for which the growth in the experiment with SR leukemia is -10.2% (active); in the experiment on RPMI-8226 leukemia, 35.8%; in the experiment on OVCAR-8 ovarian, 76.9%; in the experiment with OVCAR-5 ovarian, 85.6%; with OVCAR-4 ovarian, 77.2%; in the experiment on SK-OV-3 ovarian, 86.7%. Also, the growth was 104% in the experiment on IGROV1 ovarian; 93.5% with OVCAR-3 ovarian; 48.2% in the experiment with HS 578T breast; 53.5% in the experiment on NCI/ADR-RES ovarian; 30.9% with T-47D breast; 92.6% in the experiment with BT-549 breast. Besides, the growth in the experiment with MDA-MB-435 melanoma was 71.7%; in the experiment on SW-620 colon, 36.1%; with MCF7 breast it was 20.1%; with HCT-116 colon it was 11.6%; in the experiment on HCC-2998 colon it was 43.5%; with KM12 colon it was 35.3%. In addition, the growth in the experiment on MDA-MB-468 breast is 20.8%.
For `Cc1cc(C)cc(NC(=O)Cn2cc(COn3nnc4ccccc43)nn2)c1`, the growth was 90.1% in the experiment with SR leukemia; 108% with RPMI-8226 leukemia; 104% in the experiment with OVCAR-8 ovarian; 102% in the experiment on OVCAR-5 ovarian; 109% in the experiment on OVCAR-4 ovarian; 103% in the experiment with SK-OV-3 ovarian. In addition, the growth in the experiment with IGROV1 ovarian is 104%; in the experiment on OVCAR-3 ovarian it was 129%; in the experiment on HS 578T breast, 102%; in the experiment on NCI/ADR-RES ovarian it was 102%; in the experiment with T-47D breast it was 100%; with BT-549 breast it was 108%. Also, the growth in the experiment with MDA-MB-435 melanoma was 100%; in the experiment on SW-620 colon it was 115%; in the experiment with MCF7 breast, 99.5%; in the experiment on HCT-116 colon, 103%; in the experiment on HCC-2998 colon, 104%; with KM12 colon, 114%. The growth with MDA-MB-468 breast was 98.7%.
Take `C=C1CCC2C3(C)COC(c4cccc(F)c4)OC3CCC2(C)C1C/C=C1/C(=O)OCC1O` (configuration not stated): the growth was 9.74% (active) with SR leukemia; 10.5% in the experiment on RPMI-8226 leukemia; -52.2% (active) with OVCAR-8 ovarian; 22.1% with OVCAR-5 ovarian; -0.215% (active) with OVCAR-4 ovarian; 60.5% in the experiment with SK-OV-3 ovarian. Also, the growth in the experiment with IGROV1 ovarian was -24% (active); in the experiment on OVCAR-3 ovarian it was -71.8% (active); in the experiment on HS 578T breast, 15.9%; with NCI/ADR-RES ovarian, -18% (active); in the experiment on T-47D breast, -5.25% (active); in the experiment with BT-549 breast, -82.2% (active). Further, the growth was -10.3% (active) in the experiment with MDA-MB-435 melanoma; -63% (active) in the experiment on SW-620 colon; -7.05% (active) in the experiment on MCF7 breast; -73.8% (active) in the experiment with HCT-116 colon; -51% (active) with HCC-2998 colon; -27.8% (active) in the experiment on KM12 colon. In addition, the growth with MDA-MB-468 breast is -35.2% (active).
For the compound `C=C1CC[C@@H]2[C@]3(C)COC(c4ccccc4)O[C@@H]3CC[C@@]2(C)[C@@H]1C/C=C1/C(=O)OCC1OC(C)=O` (some centres not stated), the growth was -32.8% (active) in the experiment on SR leukemia; -42.4% (active) in the experiment on RPMI-8226 leukemia; -64.9% (active) in the experiment on OVCAR-8 ovarian; -78.5% (active) with OVCAR-5 ovarian; 0.176% (active) with OVCAR-4 ovarian; 93.7% with SK-OV-3 ovarian. Moreover, the growth in the experiment on IGROV1 ovarian is -51.3% (active); in the experiment with OVCAR-3 ovarian, -88.2% (active); in the experiment on HS 578T breast, 61.5%; with NCI/ADR-RES ovarian it was -73.1% (active); with T-47D breast it was -45.1% (active); in the experiment with BT-549 breast, -93.5% (active). Also, the growth is -29.3% (active) in the experiment with MDA-MB-435 melanoma; -49.1% (active) with SW-620 colon; -56.7% (active) in the experiment with MCF7 breast; -94.7% (active) with HCT-116 colon; -76.2% (active) in the experiment on HCC-2998 colon; -9.91% (active) in the experiment on KM12 colon. For the same compound, in the experiment on MDA-MB-468 breast, the growth was -89.8% (active).
As for `COc1cc2oc(-c3cccc(NC(=O)[C@H](Cc4ccccc4)NC(=O)OC(C)(C)C)c3)cc(=O)c2c(OC)c1OC`, the growth was 22.5% in the experiment with SR leukemia; 22.7% in the experiment with RPMI-8226 leukemia; 26.7% with OVCAR-8 ovarian; 80.8% in the experiment with OVCAR-5 ovarian; 41.4% with OVCAR-4 ovarian; 78.7% in the experiment on SK-OV-3 ovarian. In addition, the growth in the experiment with IGROV1 ovarian is 32.7%; in the experiment on OVCAR-3 ovarian, 36.3%; with HS 578T breast, 16.4%; with NCI/ADR-RES ovarian, 29.6%; with T-47D breast it was 38.7%; with BT-549 breast it was 28.7%. The growth is 61.9% in the experiment on MDA-MB-435 melanoma; 43.3% in the experiment with SW-620 colon; 22.1% in the experiment with MCF7 breast; 15.1% in the experiment with HCT-116 colon; 69.6% in the experiment on HCC-2998 colon; 19.5% in the experiment with KM12 colon. Moreover, the growth in the experiment on MDA-MB-468 breast was 41.8%.
Take `O=C(COc1ccc(NC(=O)Nc2ccc(Cl)c(Cl)c2)cc1)N=Nc1c(O)[nH]c2ccc([N+](=O)[O-])cc12`: the growth in the experiment with SR leukemia was 25.5%; in the experiment with RPMI-8226 leukemia it was 55.4%; in the experiment with OVCAR-8 ovarian, 78.1%; with OVCAR-5 ovarian, 74.4%; in the experiment on OVCAR-4 ovarian, 75.2%; with SK-OV-3 ovarian, 95.2%. The growth in the experiment on IGROV1 ovarian is 74.4%; in the experiment with OVCAR-3 ovarian, 56.8%; in the experiment with HS 578T breast it was 57.4%; in the experiment on NCI/ADR-RES ovarian it was 100%; with T-47D breast it was 66%; in the experiment with BT-549 breast, 50%. For the same compound, the growth in the experiment on MDA-MB-435 melanoma is 59.5%; in the experiment on SW-620 colon, 15.9%; with MCF7 breast, 30.6%; in the experiment with HCT-116 colon, 11.3%; in the experiment on HCC-2998 colon, 82.6%; in the experiment on KM12 colon, 42.2%. In the experiment with MDA-MB-468 breast, the growth is 32.6%.
`O=C(Cn1nc(-c2ccccc2)ccc1=O)N/N=C/c1ccc(N2CCOCC2)cc1`: the growth in the experiment on SR leukemia was 85.9%; with RPMI-8226 leukemia, 87.8%; in the experiment with OVCAR-8 ovarian, 102%; in the experiment on OVCAR-5 ovarian, 107%; with OVCAR-4 ovarian, 93.9%; in the experiment with SK-OV-3 ovarian it was 107%. Also, the growth was 113% in the experiment with IGROV1 ovarian; 103% in the experiment on OVCAR-3 ovarian; 86.6% in the experiment with HS 578T breast; 95.5% in the experiment with NCI/ADR-RES ovarian; 69.4% in the experiment with T-47D breast; 121% with BT-549 breast. Moreover, the growth is 97.6% in the experiment on MDA-MB-435 melanoma; 102% with SW-620 colon; 83.8% in the experiment with MCF7 breast; 103% with HCT-116 colon; 113% in the experiment with HCC-2998 colon; 102% with KM12 colon. Also, in the experiment with MDA-MB-468 breast, the growth is 104%.
